Shown is part of a subset that was picked to be rich in hits.
CBX7 AlphaScr – CBX7 chromodomain binding inhibitors, primary screen, biochemical, AlphaScreen; Chromobox protein homolog 7 (Homo sapiens), O95931; AID 1224903, 2016; normalised signal (fraction of DMSO) (no concentration beside the values); 1.1% of 66,000 active; AlphaScreen His6-CBX7 / biotin-H3K27me3 peptide binding; stronger effect = lower value; in the data active means normalised signal below about 0.5
Target sequence (O95931 whole entry, looked up): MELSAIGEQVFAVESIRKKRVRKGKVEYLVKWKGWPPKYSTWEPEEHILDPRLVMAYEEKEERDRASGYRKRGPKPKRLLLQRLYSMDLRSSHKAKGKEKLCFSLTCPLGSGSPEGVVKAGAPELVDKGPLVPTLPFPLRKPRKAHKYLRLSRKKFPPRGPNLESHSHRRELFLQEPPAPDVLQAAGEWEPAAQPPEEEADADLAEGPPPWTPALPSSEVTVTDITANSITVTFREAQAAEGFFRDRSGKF
Active calls of the source: *.

SMILES | CBX7 AlphaScr
Fc1cccc(Nc2nc3nonc3nc2Nc2cccc(F)c2)c1 | 1.04
COc1ccc(N2CCC(CNS(=O)(=O)c3cccc(Cl)c3)C2)cc1 (stereo unspecified) | 0.474*
O=C(COc1ccccc1Cl)Nc1nccs1 | 1.03
COc1ccc(C)cc1NC(=O)C1CCCN(S(=O)(=O)c2cccnc2)C1 (stereo unspecified) | 0.957
Cc1cccc2nc(-c3ccsc3)c(Nc3ccc(C(C)C)cc3)n12 | 0.814
CCOC(=O)c1cnc2ccc(C)cc2c1Nc1ccc(OCC)cc1 | 0.932
O=C1c2ccccc2C(Nc2ccc(Br)cc2)N1c1cccnc1 (stereo unspecified) | 1.05
COc1ccc(OC)c(-c2nc(Nc3ccc(C)c(Cl)c3)sc2CC(=O)O)c1 | 0.997
O=C(Nc1ccc2c(c1)OCO2)C1c2ccccc2C(=O)N2CCc3ccccc3C12 (stereo unspecified) | 0.992
COc1ccc(Br)cc1CNC(=O)Cc1cn(C)c2ccccc12 | 0.915
O=S(=O)(Nc1ccc(-c2nc3ccccc3o2)cc1)c1ccc(Cl)cc1 | 1.04
O=C(c1ccc2c(c1)N(Cc1ccccc1)CCS2)N1CCN(c2ccccn2)CC1 | 0.617
CCOC(=O)c1cnc2ccc(OC)cc2c1Nc1ccc(OC)cc1 | 0.578
COc1ccccc1NC(=O)c1c(-c2c(F)cccc2Cl)noc1C | 1.06
COc1ccc(-c2nnc(NC(=O)c3ccc(S(=O)(=O)N(C)C)cc3)o2)c(OC)c1 | 0.582
CCCCN(C)CCCNC(=O)c1cc(Nc2ccc(OC)c(OC)c2)nc2ccccc12 | 0.741
Cc1cccc(CCNC(=O)C2CCN(S(=O)(=O)c3cccc4nsnc34)CC2)c1 | 1.02
Cc1ccc(-c2cc(C(=O)Nc3cc(C)on3)c3ccccc3n2)cc1 | 1.01
COc1ccc(-c2nc3cc(C)ccn3c2Nc2ccccc2C)cc1 | 0.781
CC1CCCC(NC(=O)CN2C(=O)CC(C)(C)Sc3ccccc32)C1C (stereo unspecified) | 1
CCOc1ccccc1CNC(=O)CC(C(=O)N1CCc2ccccc21)n1ccnc1 (stereo unspecified) | 0.676
COc1ccc(OCc2nc(C#N)c(N3CCCCCC3)o2)cc1 | 0.582
CCc1ccc(CNC(=O)c2cc(=O)[nH]c3ccc(S(=O)(=O)N4CCCCC4C)cc23)cc1 (stereo unspecified) | 0.74
CCN1CCN(C(c2cccs2)C(C)NC(=O)CC(C)C)CC1 (stereo unspecified) | 1.14
COCc1nnc(NC(=O)c2ccc(S(=O)(=O)N(C)c3ccccc3)cc2)o1 | 0.705
SMILES | CBX7 AlphaScr
CCCCCCOc1ccc(C(=O)Nc2ccccn2)cc1 | 1.1
COc1ccc(NC(=O)[C@H](CSCc2ccccc2)N2Cc3ccccc3C2=O)cc1Cl | 0.87
CCCCNC(=O)CN1CCN(Cc2cccc(C)c2)C1=O | 1.14
COc1ccc(OC)c(NS(=O)(=O)c2ccc(OC)c3ncccc23)c1 | 1.03
c1ccc(-c2nnc3sc(-c4ccncc4)nn23)cc1 | 1.01
COc1ccc(-c2nc(-c3ccccc3)c(-c3ccc(F)cc3)[nH]2)cc1 | 0.85
c1ccc(Oc2ccc(-c3[nH]c(-c4ccccc4)nc3-c3ccccc3)cc2)cc1 | 0.466*
CC(C)NC(=O)C1CC(c2ccc(F)cc2)=NO1 (stereo unspecified) | 0.997
Cc1ccccc1Nc1c(-c2ccccn2)nc2cccc(C)n12 | 0.242*
CCN(CCNS(=O)(=O)c1ccc2c(c1)CCN2C(C)=O)c1ccccc1 | 1.49
Cc1ccccc1Nc1c(-c2cccnc2)nc2cccc(C)n12 | 0.924
COc1ccc(-n2nc(C(=O)NCC(=O)Nc3cccc(Cl)c3)c3ccccc3c2=O)cc1 | 1.05
O=C(CSc1nnc(-c2cccnc2)n1Cc1ccccc1)Nc1ccc(Br)cc1 | 1.01
Cc1ccc(NC(=O)c2sc3ncn(CC(=O)Nc4ccc(C)c(Cl)c4)c(=O)c3c2C)cc1F | 1.23
Cc1ccccc1OCc1nc(C#N)c(N2CCCCCC2)o1 | 0.473*
O=C(CC1(O)C(=O)N(CCc2ccccc2)c2ccc(Br)cc21)c1ccccc1 (stereo unspecified) | 0.626
Cn1c(NC(=O)c2cccc(Cn3cc(Cl)cn3)c2)nc2ccccc21 | 0.892
COc1ccccc1NC(=O)CSc1nccn1-c1ccc(Cl)cc1 | 0.509
CCOc1ccc(-n2c(Cc3cc(=O)[nH]c(=O)[nH]3)nnc2SCc2ccccc2Cl)cc1 | 1
CCOC(=O)c1[nH]cnc1C(=O)Nc1ccccn1 | 0.194*
CCCCCCC(=O)Nc1c2c(nc3c1CCC3)CCCC2 | 0.909
Cc1nc(-c2cccc(NC(=O)c3cccc(Br)c3)c2)cs1 | 0.985
CCOC(=O)C1CCCN(c2c(NCCN(C)Cc3ccccc3)c(=O)c2=O)C1 (stereo unspecified) | 0.991
CCCCN(CCCC)S(=O)(=O)c1ccc(C(=O)Nc2nnc(CC)o2)cc1 | 0.0506*
COc1ccc(CNC(=O)C2CCCN(C(=O)N(C)C)C2)c(OC)c1 (stereo unspecified) | 1.08
SMILES | CBX7 AlphaScr
O=C(Cn1nc(-c2ccccc2)c2cc(Cl)ccc21)N1CCCC1 | 1.03
COc1ccc(N2C(=O)c3ccccc3C2(O)c2ncc[nH]2)cc1 (stereo unspecified) | 0.858
CCCCOc1ccc(C(=O)N(Cc2cccc(Cl)c2)C2CCS(=O)(=O)C2)cc1 (stereo unspecified) | 0.889
CCCCN1CCCc2cc(CN(CCCN3CCOCC3)C(=O)Nc3ccc(C)c(C)c3)ccc21 | 0.22*
O=C1CC(c2ccc(OCc3ccccc3)cc2)C2=C(CCCC2=O)N1 (stereo unspecified) | 1.06
CCC1Oc2ccc(Cl)cc2N(CC(=O)NCC2CCCN2CC)C1=O (stereo unspecified) | 1
CCc1nnc(NC(=O)c2ccc(S(=O)(=O)N3CC(C)CC(C)C3)cc2)o1 (stereo unspecified) | 0.698
COc1nnc(-c2ccc(N3CCOCC3)c(NC(=O)c3ccc(C)cc3)c2)c2ccccc12 | 0.839
Cc1nnc(NC(=O)c2ccc(S(=O)(=O)N(C)Cc3ccccc3)cc2)o1 | 0.00809*
COc1ccc(C(=O)NCCN=C2NS(=O)(=O)c3ccccc32)cc1 | 0.975
COc1ccc(CN2C(=O)c3cccnc3C2Nc2ccc(Br)c(C)c2)cc1 (stereo unspecified) | 0.149*
CCc1nnc(NC(=O)c2ccc(S(=O)(=O)N3CCCc4ccccc43)cc2)o1 | 0.0473*
O=C(CC1Nc2ccccc2NC1=O)NCc1cccnc1 (stereo unspecified) | 1.01
O=C(NCc1ccccc1)C1CCN(C(=O)c2cc3sccc3n2Cc2ccc(F)cc2)CC1 | 0.974
CCOC(=O)c1[nH]c2ccc(OCc3ccccc3)cc2c1C | 1.1
COc1ccccc1-c1nnc(NC(=O)c2ccc(S(=O)(=O)N3CCCC(C)C3)cc2)o1 (stereo unspecified) | 0.823
CCC1=Nc2cc(C(=O)N3CCc4ccccc43)ccc2Sc2ccccc21 | 0.824
COc1ccc(N2CCN(c3oc(COc4cccc(C)c4)nc3C#N)CC2)cc1 | 0.494*
COc1ccc(CNc2ccc3c(c2)ncn3C)cc1OC | 1
COc1ccc(-c2nnc(NC(=O)c3ccc(S(=O)(=O)N4CCOCC4)cc3)o2)c(OC)c1 | 0.583
O=C(CSc1nnc(CNC(=O)c2ccccc2F)o1)NCCc1ccccc1 | 1.02
CC1CCN(c2nc3nonc3nc2Nc2ccc3c(c2)OCO3)CC1 | 0.945
O=C(CCc1nc(-c2ccccc2F)no1)Nc1ccc2c(c1)OCCO2 | 1.01
O=C1c2[nH]nc(-c3ccccc3)c2C(c2ccccc2)N1c1ccccc1 (stereo unspecified) | 1
CCCCN(C)S(=O)(=O)c1ccc(C(=O)Nc2nnc(C3CC3)o2)cc1 | 0.034*
O=C(c1ccc2c(c1)N(Cc1ccccc1)CCS2)N1CCN(c2ccc(Cl)cc2)CC1 | 0.623
